# Cruzain inh Det = inhibitors of Trypanosoma cruzi cruzain with detergent. P25779. purified cruzain, Z-FR-AMC fluorescence, 0.01% Triton. Potency, µM, inactives show max response, negative = inhibition, usual class: inhibitors. 0.43% of 200,000 active. AID 1478;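 note: plate controls were neutral wells for no effect and buffer without enzyme for full effect; nearly all actives have a fitted effect of over 40% in size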
# Target sequence (P25779 123-467 limits assumed): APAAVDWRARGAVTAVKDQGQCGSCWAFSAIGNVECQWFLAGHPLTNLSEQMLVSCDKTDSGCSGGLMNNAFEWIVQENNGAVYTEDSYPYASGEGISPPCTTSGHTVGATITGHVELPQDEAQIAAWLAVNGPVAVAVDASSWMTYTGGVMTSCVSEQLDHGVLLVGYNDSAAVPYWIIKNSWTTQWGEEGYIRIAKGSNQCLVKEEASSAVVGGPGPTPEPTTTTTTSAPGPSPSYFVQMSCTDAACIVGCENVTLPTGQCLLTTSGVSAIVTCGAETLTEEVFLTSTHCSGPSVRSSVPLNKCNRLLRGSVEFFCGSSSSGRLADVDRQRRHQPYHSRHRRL
#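 Cysteine protease activity tested under reducing, mildly acidic conditions (100 mM sodium acetate pH 5.5, 5 mM DTT) plus 0.01% Triton X-100. Cruzain 1.5 nM; substrate Z-FR-AMC 2 uM; 15 min compound preincubation at room temperature.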
# Cruzain inh noDet = cruzain (T. cruzi) inhibition without detergent | purified cruzain, Z-FR-AMC fluorescence, no detergent | Potency, µM, without a hit: max response, negative = inhibition, usual class: inhibitors | AID 1476 | 2.3% of 200,000 active | P25779;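 note: plate controls were enzyme without inhibitor for no effect and buffer without enzyme for full effect; nearly all actives have a fitted effect of over 40% in size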
#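 Detergent-free condition (0.00005% Triton X-100) in acetate buffer pH 5.5 with DTT. 1.5 nM enzyme and compound were pre-mixed 15 min, then 2 uM Z-FR-AMC substrate added; reaction progress from fluorescence change between first and third reads (60 s).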
# Starred values were filed as active, the others as inactive; ? = inconclusive. An excerpt weighted towards active compounds, which were near 2.4% of everything screened. Calls come from the whole dose curve; as a rule, active = well fitted curve in the direction sought with a large enough effect; inconclusive = small, poorly fitted or top-dose-only effect, or another doubt; inactive = no such curve, though single readings can be large; an effect the other way counts as inactive or inconclusive. Potency is the fitted concentration of half-maximal effect.
SMILES,Cruzain inh Det,Cruzain inh noDet
Cn1c(=O)c(CCc2ccccc2)nc2cnc(OCc3ccccc3)nc21,3.3%,-2.6%
CCCC12C(=O)C(C)(C(c3ccccc3)=C1c1ccccc1)C1C(=O)N(c3ccc(C)cc3)C(=O)C12 (stereo not given),-1.0%,20µM*
CCn1cc(C(=O)Nc2cccc(Cl)c2)c2cc(OC)c(OC)cc2c1=O,-10.8%,?
CC1(C)CC[C@]2(C(=O)O)C(O)C[C@@]3(C)C(=CCC4[C@@]5(C)CCC(O)C(C)(C)C5CC[C@@]43C)C2C1 (stereo not given in full),7.2%,8.2%
CC(C)(C)C1CCC2(CC1)Nc1cccc3cccc(c13)N2,-6.3%,25.1µM*
COc1ccc2nc(/C=N/NC(=O)[C@H](C)NC(=O)OC(C)(C)C)ccc2c1,-24.1%,31.6µM*
CCOC(=O)c1c(Nc2ccc(OCC)cc2)nnc(-c2ccccc2)c1-c1ccccc1,-6.6%,-12.7%
CCNc1ncc2nc(C)c(=O)n(Cc3cccs3)c2n1,-3.9%,-4.0%
O=[N+]([O-])c1cccc(/C([O-])=C(/C(=S)Nc2ccccc2)[n+]2ccccc2)c1,-22.2%,25.1µM*
O=C(Nc1ccccc1N1CCN(C(=O)c2ccccc2)CC1)c1cc2ccccc2o1,-8.1%,0.159µM*
C=CCn1c(=O)c2ccc(C(=O)NCc3ccccc3)cc2n(Cc2ccccc2Cl)c1=O,1.6%,25.1µM*
Cc1cccc(C)c1NC(=O)CS(=O)(=O)c1nc(-c2ccc(Cl)cc2)cn1-c1ccccc1,?,-3.6%
COc1ccc(N(CC(=O)Nc2ccc3c(c2)OCO3)S(=O)(=O)c2ccc(F)cc2)cc1,-5.2%,20µM*
CCn1c(C)c(C2=CCN(S(=O)(=O)c3ccc(C)cc3)CC2)c2ccccc21,-4.3%,?
C=CCNC(=O)c1ccc(-c2nc(-c3ccc(Cl)cc3Cl)cs2)cc1,3.5%,-14.9%
O=C(c1ccc2c(c1)N(Cc1ccccc1F)C(=O)c1ccccc1S2(=O)=O)N1CCc2ccccc21,-0.5%,2.7%
CCc1cc2c(=O)c(-c3cnn(-c4ccccc4)c3)c(C)oc2cc1OCC(=O)Nc1cccc(C)c1,-1.8%,?
Cc1ccc(OCC(=O)Nc2ccc(O)c(-c3nc4ccccc4o3)c2)cc1,-2.4%,3.98µM*
Cc1ccc(Nc2c(-c3c[nH]c4ccccc34)nc3cc(C)ccn23)cc1,-9.9%,?
CCn1c(SCC(=O)Nc2cc(C)ccc2F)nnc1-c1ccccc1O,-3.4%,3.3%
O=C(CSc1ncnc2c1oc1ccccc12)Nc1cccc(Cl)c1,-3.0%,-10.6%
N#CC1=C(S)N=C(N)C(c2nc(-c3ccccc3)cs2)C12CCCCC2 (stereo not given),0.5%,-0.2%
COc1ccc(-c2noc(CSc3nc4ccccc4c(=O)n3-c3ccccc3)n2)cc1OC,-1.2%,12.4%
COc1ccc(C(=O)Nn2c(SCc3ccc([N+](=O)[O-])cc3)nc3ccccc3c2=O)cc1,5.5%,31.6µM*
O=C1OCCN1C(=O)[C@H]1[C@H](c2ccccc2)C(c2cccc(Cl)c2)=NN1c1ccc(Br)cc1,0.5%,12.6µM*
SMILES,Cruzain inh Det,Cruzain inh noDet
CN(C)c1ncnc2ccc(-c3ccccc3C#N)cc12,4.2%,-8.3%
COc1ccc(-c2nc3ccccc3n3c(-c4cccc(C)c4)c4c(=O)n(C)c(=O)n(C)c4c23)cc1OC,-2.5%,0.7%
CCc1cc2c(=O)c(-c3cnn(-c4ccccc4)c3)c(C)oc2cc1OCC(=O)Nc1ccc(F)c(F)c1,-0.7%,25.1µM*
Cc1ccc(-c2nnc3n2N=C(c2ccccc2)CS3)cc1,-1.4%,-16.8%
COc1cc(/C=C(\C#N)c2nc3ccc(C)cc3[nH]2)ccc1OC(C)C,-0.6%,3.7%
O=C(c1ccccc1)c1nn(-c2ccc(Cl)cc2)cc1C(=O)c1cc2ccccc2oc1=O,-4.6%,25.1µM*
CC1=Nc2cc(C(=O)NC3CCCCC3)ccc2Sc2ccc(Cl)cc21,-5.0%,25.1µM*
COc1ccc(NC(=O)c2c(-c3ccccc3)c(-c3ccccc3)nn(C)c2=O)c(OC)c1,-1.6%,16.7%
COc1cc(/C=C2\SC(=S)N(Nc3ncc(C(F)(F)F)cc3Cl)C2=O)ccc1O,-9.3%,?
CCC1CCc2c(sc(NC(=O)CSc3nc(-c4ccco4)cc(C(F)(F)F)n3)c2C#N)C1 (stereo not given),3.9%,1.26µM*
Cc1ccc(S(=O)(=O)N2CC=C(c3c(C)n(CC(=O)N4CCCC4)c4ccccc34)CC2)cc1C,-5.1%,?
O=C(N/N=C\c1ccc(CNS(=O)(=O)c2ccccc2)o1)C(=O)Nc1ccc(F)cc1,1.3%,?
COc1ccc(-c2n[nH]c3c2C(c2ccc(O)cc2)N(c2ccc(Br)cc2)C3=O)cc1 (stereo not given),-1.4%,?
COc1ccc(NC(=O)c2ccco2)cc1NC(=O)COc1cc(C)ccc1C(C)C,-2.1%,-4.5%
COCCn1c(C)cc(C(=O)COC(=O)CNC(=O)c2ccccc2)c1C,?,-29.6%
